# Where two headings read alike, the source gives them in different places.
# How the values were obtained:
# FYN = settings: concentration: 1 μM, replicates: in singlicate; n = 1
# GAK = settings: concentration: 1 μM, replicates: in singlicate; n = 1
# GCN2(Kin.Dom.2,S808G) = tested on: T1, GCN2(Kin.Dom.2,S808G); settings: concentration: 1 μM, replicates: in singlicate; n = 1
# T1 construct: gene EIF2AK4
# GRK1 = settings: concentration: 1 μM, replicates: in singlicate; n = 1
# GRK2 = tested on: T2, GRK2; settings: concentration: 1 μM, replicates: in singlicate; n = 1
# T2 construct: gene ADRBK1
# GRK3 = tested on: T3, GRK3; settings: concentration: 1 μM, replicates: in singlicate; n = 1
# T3 construct: gene ADRBK2
# GRK4 = settings: concentration: 1 μM, replicates: in singlicate; n = 1
# GRK7 = settings: concentration: 1 μM, replicates: in singlicate; n = 1
# GSK3A = settings: concentration: 1 μM, replicates: in singlicate; n = 1
# GSK3B = settings: n = 1
# HASPIN = tested on: T4, HASPIN; settings: concentration: 1 μM, replicates: in singlicate; n = 1
# T4 construct: gene GSG2
# HCK = settings: concentration: 1 μM, replicates: in singlicate; n = 1
# HIPK1 = settings: concentration: 1 μM, replicates: in singlicate; n = 1
# HIPK2 = settings: concentration: 1 μM, replicates: in singlicate; n = 1
# HIPK3 = settings: concentration: 1 μM, replicates: in singlicate; n = 1
# HIPK4 = settings: concentration: 1 μM, replicates: in singlicate; n = 1
# HPK1 = settings: concentration: 1 μM, replicates: in singlicate; n = 1
# HUNK = settings: concentration: 1 μM, replicates: in singlicate; n = 1
# ICK = settings: concentration: 1 μM, replicates: in singlicate; n = 1
# IGF1R = settings: concentration: 1 μM, replicates: in singlicate; n = 1
# [1] = concentration: 1 μM, replicates: in singlicate
# 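Further: KINOMEscan kinase panel screen.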
structure (smiles),measurement,setting,value
CN1CCN(Cc2ccc(NC(=O)Nc3ccc(N(C)c4ccnc(Nc5ccc(CS(C)(=O)=O)cc5)n4)cc3)cc2)CC1.Cl [GW827654],%Inh,FYN,40%
same,%Inh,GAK,36%
same,%Inh,"GCN2(Kin.Dom.2,S808G)",17%
same,%Inh,GRK1,9%
same,%Inh,GRK2,27%
same,%Inh,GRK3,21%
same,%Inh,GRK4,86%
same,%Inh,GRK7,3%
same,%Inh,GSK3A,4%
same,%Inh,GSK3B; [1],32%
same,%Inh,HASPIN,19%
same,%Inh,HCK,47%
same,%Inh,HIPK1,83%
same,%Inh,HIPK2,82%
same,%Inh,HIPK3,91.9%
same,%Inh,HIPK4,90.9%
same,%Inh,HPK1,99.6%
same,%Inh,HUNK,0%
same,%Inh,ICK,71%
same,%Inh,IGF1R,0%
Cl.Cl.NC(CNC(=O)c1cc(Br)c(-c2ccnc3[nH]ccc23)s1)c1ccccc1 (stereo not shown) [GSK1322949],%Inh,FYN,17%
same,%Inh,GAK,85%
same,%Inh,"GCN2(Kin.Dom.2,S808G)",0%
same,%Inh,GRK1,3%
same,%Inh,GRK2,39%
same,%Inh,GRK3,70%
same,%Inh,GRK4,76%
same,%Inh,GRK7,75%
same,%Inh,GSK3A,0%
same,%Inh,GSK3B; [1],3%
same,%Inh,HASPIN,92.6%
same,%Inh,HCK,0%
same,%Inh,HIPK1,65%
same,%Inh,HIPK2,68%
same,%Inh,HIPK3,73%
same,%Inh,HIPK4,97.3%
same,%Inh,HPK1,69%
same,%Inh,HUNK,0%
same,%Inh,ICK,0%
same,%Inh,IGF1R,0%
CN(c1ccc2c(c1)nc(NCc1ccccc1)n2C)c1ccnc(Nc2ccc(CS(C)(=O)=O)cc2)n1.Cl [GW811603],%Inh,FYN,69%
same,%Inh,GAK,0%
same,%Inh,"GCN2(Kin.Dom.2,S808G)",0%
same,%Inh,GRK1,0%
same,%Inh,GRK2,35%
same,%Inh,GRK3,8%
same,%Inh,GRK4,33%
same,%Inh,GRK7,16%
same,%Inh,GSK3A,0%
same,%Inh,GSK3B; [1],0%
same,%Inh,HASPIN,3%
same,%Inh,HCK,49%
same,%Inh,HIPK1,41%
same,%Inh,HIPK2,46%
same,%Inh,HIPK3,0%
same,%Inh,HIPK4,38%
same,%Inh,HPK1,72%
same,%Inh,HUNK,0%
same,%Inh,ICK,29%
same,%Inh,IGF1R,6%
CC(=O)Nc1cn2nc(Oc3cccc(NC(=O)c4cccc(C(F)(F)F)c4)c3)ccc2n1,%Inh,FYN,96.7%
same,%Inh,GAK,0%
same,%Inh,"GCN2(Kin.Dom.2,S808G)",37%
same,%Inh,GRK1,0%
same,%Inh,GRK2,0%
same,%Inh,GRK3,0%
same,%Inh,GRK4,1%
same,%Inh,GRK7,0%
same,%Inh,GSK3A,20%
same,%Inh,GSK3B; [1],0%
same,%Inh,HASPIN,0%
same,%Inh,HCK,98.2%
same,%Inh,HIPK1,35%
same,%Inh,HIPK2,0%
same,%Inh,HIPK3,0%
same,%Inh,HIPK4,19%
same,%Inh,HPK1,59%
same,%Inh,HUNK,43%
same,%Inh,ICK,0%
same,%Inh,IGF1R,8%
O=C(Nc1n[nH]c2nc(-c3ccccc3)ccc12)C1CC1 [SB-708999],%Inh,FYN,0%
same,%Inh,GAK,17%
same,%Inh,"GCN2(Kin.Dom.2,S808G)",0%
same,%Inh,GRK1,10%
same,%Inh,GRK2,0%
same,%Inh,GRK3,28%
same,%Inh,GRK4,9%
same,%Inh,GRK7,0%
same,%Inh,GSK3A,77%
same,%Inh,GSK3B; 1 µM,12%
same,%Inh,HASPIN,0%
same,%Inh,HCK,7%
same,%Inh,HIPK1,0%
same,%Inh,HIPK2,29%
same,%Inh,HIPK3,0%
same,%Inh,HIPK4,8%
same,%Inh,HPK1,54%
same,%Inh,HUNK,0%
same,%Inh,ICK,4%
same,%Inh,IGF1R,6%
O=C1NC(=O)C(c2ccccc2Cl)=C1Nc1cccc(Cl)c1 [SB-342409],%Inh,FYN,22%
same,%Inh,GAK,7%
same,%Inh,"GCN2(Kin.Dom.2,S808G)",0%
same,%Inh,GRK1,13%
same,%Inh,GRK2,0%
same,%Inh,GRK3,36%
same,%Inh,GRK4,26%
same,%Inh,GRK7,0%
same,%Inh,GSK3A,45%
same,%Inh,GSK3B; 1 µM,33%
same,%Inh,HASPIN,0%
same,%Inh,HCK,0%
same,%Inh,HIPK1,0%
same,%Inh,HIPK2,0%
same,%Inh,HIPK3,2%
same,%Inh,HIPK4,3%
same,%Inh,HPK1,49%
same,%Inh,HUNK,0%
same,%Inh,ICK,45%
same,%Inh,IGF1R,20%
N#Cc1cnc2cc(-c3cnc(CNCCN4CCOCC4)s3)ccc2c1Nc1ccc(Oc2ccccc2)cc1 [GW664114],%Inh,FYN,93.2%
same,%Inh,GAK,43%
same,%Inh,"GCN2(Kin.Dom.2,S808G)",100%
same,%Inh,GRK1,0%
same,%Inh,GRK2,0%
same,%Inh,GRK3,27%
same,%Inh,GRK4,0%
same,%Inh,GRK7,0%
same,%Inh,GSK3A,6%
same,%Inh,GSK3B; [1],10%
same,%Inh,HASPIN,0%
same,%Inh,HCK,99%
same,%Inh,HIPK1,0%
same,%Inh,HIPK2,0%
same,%Inh,HIPK3,17%
same,%Inh,HIPK4,0%
same,%Inh,HPK1,89%
same,%Inh,HUNK,12%
same,%Inh,ICK,0%
same,%Inh,IGF1R,17%
O=C(Nc1n[nH]c2cc(-c3cccs3)ccc12)C1CC1 [SB-731284],%Inh,FYN,0%
same,%Inh,GAK,0%
same,%Inh,"GCN2(Kin.Dom.2,S808G)",0%
same,%Inh,GRK1,56%
same,%Inh,GRK2,0%
same,%Inh,GRK3,0%
same,%Inh,GRK4,47%
same,%Inh,GRK7,0%
same,%Inh,GSK3A,52%
same,%Inh,GSK3B; 1 µM,57%
same,%Inh,HASPIN,0%
same,%Inh,HCK,0%
same,%Inh,HIPK1,37%
same,%Inh,HIPK2,4%
same,%Inh,HIPK3,63%
same,%Inh,HIPK4,6%
same,%Inh,HPK1,0%
same,%Inh,HUNK,0%
same,%Inh,ICK,78%
same,%Inh,IGF1R,0%
